Measurements as given in the OligoGym collection.

The sequences below were run against CXCL1 (assay: pooled miR-30 sensor sort-seq; sequence = guide strand). Conditions: shRNA.
Also: reference of the scale not given here.

Sequence | sensor-assay potency score (higher = more potent)
TTCACGTTCACACTTTGGATGT | -1.04
ACACTTTGGATGTTCTTGGGGT | -0.0598
TTCCGCCCATTCTTGAGTGTGG | -0.98
TTCGATGATTTTCTTAACTATG | -1.26
TTGAGGCAAGCTTTCCGCCCAT | -0.645
TTAACTATGGGGGATGCAGGAT | -1.04

What follows are sequences tested against CXCL3 in the same assay as above. Conditions: shRNA.

Sequence | sensor-assay potency score (higher = more potent)
TAAATAAGTAGAACCCTCGTAA | -0.0177
TAGTCAAACACATTAAGTCCTT | -0.625
TGAGACAAGCTTTCTTCCCATT | -1.23
ATGATTTTCTGAACCATGGGGG | -0.165
TGCAGTGTCTGCAAGCACTGGC | 0.137
TTGTTCAGTATCTTTTCGATGA | -0.149
TAAATAATCAGGACTGAGCTAT | -0.218
TTTGATGAAACACACTCACATC | -1.05
TTGAGACAAGCTTTCTTCCCAT | 0.654
TTTCTTCCCATTCTTGAGTGTG | -0.403
TACATAAATAAGTAGAACCCTC | -0.724
TTCGATGATTTTCTGAACCATG | -0.954

What follows are sequences tested against CXorf40A in the same assay as above. Conditions: shRNA.

Sequence | sensor-assay potency score (higher = more potent)
TCAGTACAGCTTGATTTTCTAG | -0.864
TCAGGTTGGTCAGTACAGCTTG | 0.439
TTGGTCAGTACAGCTTGATTTT | -1.4
TCCACCAGCAGCTCCCGCCAGG | -1.9
TTCAGGTTGGTCAGTACAGCTT | -0.578
TACAGCTTGATTTTCTAGTTCC | 0.219

These sequences were tested against CXorf41 in the same assay as above. Conditions: shRNA.

Sequence | sensor-assay potency score (higher = more potent)
TAACTCTCTTTTCATAGTCATA | -1.66
TTCAATTATGTAATTGACCATG | -1.17
TAACTGAAGAAACACTCTCAAA | -1.54
TTTATTACCTGTATATTCCAGA | 0.269
TATCATCATATTCTGCTCCTTC | 0.467
TTCTTCAGGATTAAGTAGCTTA | 0.137
TTATCAACAGCTTCTTCTGAGG | -1.2
TTGAGCTCTTCTATTTGGGGTG | 0.00833
TAGTTCACTGCAACAACCTGTT | -0.276
TAACATCCCACATATCATCATA | -1.24
TTAGCCACTAGTTCACTGCAAC | -0.799
TATATCTTCAGTTCCCACCTGC | 0.748

Each sequence was assayed against CXorf56 in the same assay as above. Conditions: shRNA.

Sequence | sensor-assay potency score (higher = more potent)
TACTGCTCCATCCACAATGAAG | -1.81
TTTCTGAGTATATATGTTCGTT | -0.396
TTCTGAGTATATATGTTCGTTT | -0.865
TATGAGTCAGCAACTTCCCTAG | 0.0765
